An excerpt weighted towards active compounds, which were near 4.5% of everything screened.
aSyn 5UTR inh = MLPCN primary screen, SNCA 5' untranslated region; inhibition, % (tested at 7.5 µM); 0.82% of 300,000 active; AID 1813, 2009; alpha-synuclein 5'UTR reporter, inhibitor activity; in the data active means inhibition above about 60%;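 further: H4 neuroglioblastoma cells stably carrying SNCA 5'UTR luciferase fusion; 0% = DMSO wells and 100% = positive control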
697 NFkB inh = inhibitors of PMA/ionomycin-induced NF-kB reporter, 697 cells, primary screen, B-cell NF-kB inhibitor project, cell-based, luminescence, uHTS. 697 B-cell NF-kB luciferase reporter, 16 h. inhibition, % at 4 µM. 0.33% of 330,000 active; in the data active means inhibition above about 35%
CSC inhib = cancer stem cell viability inhibitors, primary screen, luminescence. 1.1% of 300,000 active. inhibition, % at 7.5 µM. cancer stem cell-like cells viability; in the data active means inhibition above about 75%; tested in HMLE shEcad cells
Mdm2 MdmX PPI = inhibitors of human Mdm2-MdmX association, primary screen, cell-based, luminescence, split luciferase, SaOS-2, uHTS | inhibition, % at 8 µM | SaOS-2 split-luciferase Mdm2/MdmX complementation | Protein Mdm4 (Homo sapiens) + E3 ubiquitin-protein ligase Mdm2 (Homo sapiens), … | 3% of 330,000 active;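 active means inhibition of at least 50% at 8 µM in the primary screen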
Jurkat NFkB inh = inhibitors of induced NF-kB luciferase reporter, primary screen, TCR NF-kB activation inhibitor project, cell-based, luminescence, uHTS. Jurkat, PMA/ionomycin-induced NF-kB luciferase reporter. inhibition, % at 4 µM. 0.53% of 330,000 active; in the data active means inhibition above about 50%
Gli-Sufu block = Gli-Sufu pathway antagonists, primary screen, luciferase luminescence, Sufu-KO-LIGHT cells, uHTS | AID 588413, 2011 | 0.74% of 340,000 active | inhibition, % at 5 µM | Sufu-KO-LIGHT fibroblasts, Gli luciferase reporter luminescence;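 active means inhibition above about 55%, limit read from the data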;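 further: 0% = DMSO-treated cells and 100% = wells with medium but no cells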
Gli antag conf = Gli-SUFU pathway antagonists, confirmation, single concentration, luciferase luminescence, Sufu-KO-LIGHT cells | shares compounds with Gli-Sufu block | AID 602428, 2012 | inhibition, % at 5 µM | 40% of 2,500 active | Gli luciferase reporter;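 active means mean inhibition at 5 µM reaching about 45%, limit read from the data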;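 further: plate controls were DMSO-treated cells for no effect and wells lacking cells for full effect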
Gli cytotox = cytotoxicity in Sufu-KO-LIGHT cells, confirmation, cytotoxicity control for Gli-SUFU antagonist project, cell-based, ATP luminescence, single concentration; shares compounds with Gli-Sufu block; AID 651994, 2013; cytotoxicity, % at 5 µM; 32% of 2,500 active;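 active means mean cytotoxicity at 5 µM above about 25%, limit read from the data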;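 further: cells exposed to compound overnight for roughly 16 to 18 hours; plate controls were DMSO wells with cells for no effect and medium without cells for full effect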
Wnt3a cs = Wnt3a reporter signal inhibition, confirmation, counter-screen for Gli-SUFU antagonist project, Wnt-LIGHT cells, luminescence, single concentration; Wnt3a-driven luciferase reporter; shares compounds with Gli-Sufu block; inhibition, % at 6.25 µM; 20% of 2,500 active;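 active means mean inhibition above about 25%, limit read from the data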
* hit, by the source's call; . = no result given.

SMILES	aSyn 5UTR inh	697 NFkB inh	CSC inhib	Mdm2 MdmX PPI	Jurkat NFkB inh	Gli-Sufu block	Gli antag conf	Gli cytotox	Wnt3a cs
CC1(C)CC(=O)C2=C(C1)OC(c1ccc(O)cc1)C(C#N)=C2N (centres undefined)	9	-9	-2	-47	1	51	11	2	-6
COc1ccc(CCN2CC(C(=O)Nc3nccs3)CC2=O)cc1OC (centres undefined)	.	16	-19	26	13	-1	.	.	.
O=C(CN1C(=O)NC2(CCCCC2)C1=O)NCc1cccs1	10	-3	-25	-10	2	0	.	.	.
O=C1NC(=O)C2(CCCC2C(=O)O)N1 (centres undefined)	.	.	.	.	.	2	.	.	.
OC(CSc1ccccc1)CN1CCN(c2cccc(Cl)c2)CC1 (centres undefined)	.	.	.	.	.	50	23	4	-37
CC(NC(=O)C(C)(C)C)C(c1cccs1)N1CCOCC1 (centres undefined)	-2	4	-12	-6	7	-2	.	.	.
CC1(C)CC(=O)C/C(=N/NC(=O)CCCOc2ccc(Cl)cc2Cl)C1	16	4	7	0	-6	99*	8	17	-43
FC(F)(F)c1cc(Oc2ccc(Cl)cc2)nc(-c2ccccn2)n1	9	-5	5	-14	-13	1	.	.	.
COC(=O)c1sc(N)c(C(=O)OC)c1CSc1nnnn1C	9	7	5	-2	-4	99*	24	2	11
COc1ccc(CN2CCC(C(=O)Nc3ccc(Oc4cccnc4)cc3)CC2)cc1	17	9	0	16	23	32	.	.	.
CN1/C(=C\C(=S)NC(=O)c2ccc([N+](=O)[O-])cc2)C(C)(C)c2ccccc21	-20	-7	-6	-3	9	62*	17	20	26*
O=C(NNc1nc(=O)c2cccnc2s1)c1ccccc1O	-29	-22	14	24	-11	85*	25	27*	-21
CCc1ccccc1NC(=S)N(CCCN1CCN(C)CC1)Cc1cccs1	30	-1	4	-6	-1	54	17	4	14
CCOc1ccc(NC(=S)NNc2ccnc3cc(Cl)ccc23)cc1	-37	4	.	18	-12	56*	66*	21	-31
COc1ccc(CN(C)Cc2nc(Cc3cccc(F)c3)no2)c2cccnc12	12	-38	7	14	30	63*	54*	18	27*
CC(=O)c1ccc(-n2cc(-c3ccc(C(C)(C)C)cc3)[n+]3c2SCCC3)cc1	-14	-39	.	21	10	73*	65*	22	-51
COc1ccccc1COCC(O)CNCCc1ccc(C(F)(F)F)cc1 (centres undefined)	-2	-41	17	20	-32	3	.	.	.
O=C(c1ccccc1Cl)N1CCC(N2CCC(C(=O)N3CCCC3)CC2)CC1	-21	-43	0	2	-6	92*	9	13	-21
CCOC(=O)c1cnc(Nc2nc3ccccc3o2)nc1CSC(=S)N(CC)CC	-15	-26	.	42	9	69*	32	20	-86
Clc1ccc(-n2nnnc2-c2ccccc2)cc1	.	5	-4	5	-3	8	.	.	.
COc1ccc(NC(=O)Nc2cccc([N+](=O)[O-])c2)cc1Cl	-58	-5	41	46	-18	1	.	.	.
CN=C(Nc1cccc(Cl)c1)SC1CC(=O)N(c2ccc(OC)cc2)C1=O (centres undefined)	-4	-6	4	31	13	-2	.	.	.
Cc1cc(C#N)c(C)c(SCc2[nH]nc3c2C(c2ccccc2)C(C#N)=C(N)O3)n1 (centres undefined)	-10	3	16	14	-5	58*	25	16	0
O=C(NCc1ccc(Cl)cc1Cl)C1CCN(S(=O)(=O)c2ccc3c(c2)OCCCO3)CC1	6	9	.	24	-2	63*	-1	-6	-47
Cc1cc(C(=O)COc2ccccc2C(N)=O)c(C)n1CC1CCCO1 (centres undefined)	-35	25	.	-10	45	58*	56*	37*	21
SMILES	aSyn 5UTR inh	697 NFkB inh	CSC inhib	Mdm2 MdmX PPI	Jurkat NFkB inh	Gli-Sufu block	Gli antag conf	Gli cytotox	Wnt3a cs
Cc1cc(C)c(Cn2cnc(-c3ccc([N+](=O)[O-])cc3)c2)c(C)c1	45	-6	30	4	-6	55*	30	28*	-44
COc1ccc2[nH]c3c(c2c1)CCN1C(=O)C(CC(=O)NCCCN(C)C)C[C@H](C(=O)N2CCCCC2)[C@@]31CCc1ccccc1 (some centres undefined)	.	15	.	33	.	-4	.	.	.
Cc1cccc(CNC(=O)C2CCC(=O)N(C3CC3)C2)c1 (centres undefined)	-3	3	-10	22	-18	-5	.	.	.
COc1ccc(-c2nn(-c3ccccc3)cc2C=O)cc1[N+](=O)[O-]	17	22	48	1	-14	55*	14	33*	9
Cc1n(-c2ccccc2)c2ccc(Cl)cc2[n+]1CCO	17	1	-16	-33	-2	-1	.	.	.
CCOC(=O)Cc1csc(NC(=O)COc2ccc(N(C)S(=O)(=O)c3cccs3)cc2)n1	-12	-3	7	12	3	3	.	.	.
O=C(Nc1ccc(-c2noc(CCc3ccccc3)n2)cc1)c1cccnc1	-67	-7	29	21	8	1	.	.	.
CCSc1nc2c(sc3ccccc32)c(=O)n1C(C)C	-22	-4	50	-14	-13	8	.	.	.
CCc1c(C)nc2cc(-c3ccc(OC)c(OC)c3)nn2c1NCC1CC1	15	-57	59	28	-44	74*	74*	27*	35*
CN=c1sc2c(n1C)C(=O)c1ccccc1C2=O	.	.	.	.	.	17	.	.	.
O=C(NCc1ccccn1)c1ccc(OC2CCN(Cc3cccs3)CC2)cc1	-47	-14	-8	9	6	-7	.	.	.
CC1(C)CC(=O)N(c2cccc(C(F)(F)F)c2)C(=O)C1	-12	0	-5	31	14	-17	.	.	.

Source: PubChem BioAssay
